# PubChem BioAssay AID2662 (National Center for Advancing Translational Sciences (NCATS), 2010)
# About 110 (0.038%) of roughly 290,000 compounds were called active. Another 3% or so got no clear call; they are omitted. This is one part of a sample in which actives are shown more often than they occur. The call rests on the fitted dose curve; in most records, active means well fitted inhibition curve with a large enough effect in the polarisation, with a control signal flat (not every such curve was filed as active); inconclusive means small, poorly fitted or top-dose-only effect, or effect the other way, or a change in a side signal; inactive means no such curve, though single readings can be large or run the other way; the % refers to the polarisation.
# Biological target: Histone-lysine N-methyltransferase 2A (Homo sapiens) (UniProt Q03164)
# Experiment: qHTS Fluorescence Polarization Assay for Inhibitors of MLL CXXC domain - DNA interaction
# Details: MLL-CXXC / FITC-HOXA9 DNA fluorescence polarization; series mostly up to 115 µM; activity change, negative = inhibition: at the top concentration
# From the text: NIH Chemical Genomics Center [NCGC] NIH Molecular Libraries Probe Production centers Network [MLPCN] MLPCN Grant: DA027717-01A1 Assay Submitter (PI): John Bushweller NCGC Assay Overview: The MLL (Mixed Lineage Luekemia) gene is involved in chromosomal translocation that results in either acute lymphoid leukemia (ALL) or acute myeloid leukemia (AML). Chromasomal translocation of MLL gene is responsible for the fusion of N-terminal MLL to more than 60 different partner genes in frame. Many of the MLL partner genes contain transcription activation domains or function as transcriptional activators. Despite the heterogeneity of fusion partners, the N-terminus of MLL fusion proteins always consists of the N-terminal menin binding motif and the CXXC domain. The MLL-CXXC domain specifically recognizes unmethylated CpG sequences of the HOX-A gene. Disruption of the MLL-CXXC and HOX-A gene interaction leads to down regulation of HOX-A gene expression and may potentially reverse leukemogenesis. We have miniaturized and optimized an in-vitro assay to screen for inhibitors of the MLL-CXXC domain and HOX-A DNA interaction, which could have utility in MLL fusion leukemias.
# The affinity purified MLL-CXXC domain, unlabeled HOX-A9 DNA strand, fluorescein (FLSN) labeled HOX-A9 DNA strand were kindly supplied by the laboratory of Dr. John Bushweller, University of Virginia. All reagents were stored in single use aliquots at -80C. Assay Reagents: Assay buffer: 50 mM TRIS-HCl pH 7.5, 50 mM NaCl, 1 mM DTT. Add 0.05% BSA prior to reaction setup. Assay Procedure: 1.Dispense 1 ul of a 7 uM MLL-CXXC solution prepared in assay buffer into column 1-48. 2.Transfer 23 nl of compounds and unlabeled HOX-A9 per well. 3.Incubate for 5 minutes at ambient. 4.Dispense 1ul of a 50 nM FLSN-HOX-A9 solution prepared in assay buffer into columns 1-48 5.Centrifuge for 30 seconds at 1000 RPM. 6.Incubate for 30 minutes at ambient. 7.Read using the Envision reader fluorescent polarization protocol.
# Potency means the concentration at half of the fitted maximal effect.
# Histone-lysine N-methyltransferase 2A (Homo sapiens), sequence (Q03164 whole entry, looked up, the tested form may be a part): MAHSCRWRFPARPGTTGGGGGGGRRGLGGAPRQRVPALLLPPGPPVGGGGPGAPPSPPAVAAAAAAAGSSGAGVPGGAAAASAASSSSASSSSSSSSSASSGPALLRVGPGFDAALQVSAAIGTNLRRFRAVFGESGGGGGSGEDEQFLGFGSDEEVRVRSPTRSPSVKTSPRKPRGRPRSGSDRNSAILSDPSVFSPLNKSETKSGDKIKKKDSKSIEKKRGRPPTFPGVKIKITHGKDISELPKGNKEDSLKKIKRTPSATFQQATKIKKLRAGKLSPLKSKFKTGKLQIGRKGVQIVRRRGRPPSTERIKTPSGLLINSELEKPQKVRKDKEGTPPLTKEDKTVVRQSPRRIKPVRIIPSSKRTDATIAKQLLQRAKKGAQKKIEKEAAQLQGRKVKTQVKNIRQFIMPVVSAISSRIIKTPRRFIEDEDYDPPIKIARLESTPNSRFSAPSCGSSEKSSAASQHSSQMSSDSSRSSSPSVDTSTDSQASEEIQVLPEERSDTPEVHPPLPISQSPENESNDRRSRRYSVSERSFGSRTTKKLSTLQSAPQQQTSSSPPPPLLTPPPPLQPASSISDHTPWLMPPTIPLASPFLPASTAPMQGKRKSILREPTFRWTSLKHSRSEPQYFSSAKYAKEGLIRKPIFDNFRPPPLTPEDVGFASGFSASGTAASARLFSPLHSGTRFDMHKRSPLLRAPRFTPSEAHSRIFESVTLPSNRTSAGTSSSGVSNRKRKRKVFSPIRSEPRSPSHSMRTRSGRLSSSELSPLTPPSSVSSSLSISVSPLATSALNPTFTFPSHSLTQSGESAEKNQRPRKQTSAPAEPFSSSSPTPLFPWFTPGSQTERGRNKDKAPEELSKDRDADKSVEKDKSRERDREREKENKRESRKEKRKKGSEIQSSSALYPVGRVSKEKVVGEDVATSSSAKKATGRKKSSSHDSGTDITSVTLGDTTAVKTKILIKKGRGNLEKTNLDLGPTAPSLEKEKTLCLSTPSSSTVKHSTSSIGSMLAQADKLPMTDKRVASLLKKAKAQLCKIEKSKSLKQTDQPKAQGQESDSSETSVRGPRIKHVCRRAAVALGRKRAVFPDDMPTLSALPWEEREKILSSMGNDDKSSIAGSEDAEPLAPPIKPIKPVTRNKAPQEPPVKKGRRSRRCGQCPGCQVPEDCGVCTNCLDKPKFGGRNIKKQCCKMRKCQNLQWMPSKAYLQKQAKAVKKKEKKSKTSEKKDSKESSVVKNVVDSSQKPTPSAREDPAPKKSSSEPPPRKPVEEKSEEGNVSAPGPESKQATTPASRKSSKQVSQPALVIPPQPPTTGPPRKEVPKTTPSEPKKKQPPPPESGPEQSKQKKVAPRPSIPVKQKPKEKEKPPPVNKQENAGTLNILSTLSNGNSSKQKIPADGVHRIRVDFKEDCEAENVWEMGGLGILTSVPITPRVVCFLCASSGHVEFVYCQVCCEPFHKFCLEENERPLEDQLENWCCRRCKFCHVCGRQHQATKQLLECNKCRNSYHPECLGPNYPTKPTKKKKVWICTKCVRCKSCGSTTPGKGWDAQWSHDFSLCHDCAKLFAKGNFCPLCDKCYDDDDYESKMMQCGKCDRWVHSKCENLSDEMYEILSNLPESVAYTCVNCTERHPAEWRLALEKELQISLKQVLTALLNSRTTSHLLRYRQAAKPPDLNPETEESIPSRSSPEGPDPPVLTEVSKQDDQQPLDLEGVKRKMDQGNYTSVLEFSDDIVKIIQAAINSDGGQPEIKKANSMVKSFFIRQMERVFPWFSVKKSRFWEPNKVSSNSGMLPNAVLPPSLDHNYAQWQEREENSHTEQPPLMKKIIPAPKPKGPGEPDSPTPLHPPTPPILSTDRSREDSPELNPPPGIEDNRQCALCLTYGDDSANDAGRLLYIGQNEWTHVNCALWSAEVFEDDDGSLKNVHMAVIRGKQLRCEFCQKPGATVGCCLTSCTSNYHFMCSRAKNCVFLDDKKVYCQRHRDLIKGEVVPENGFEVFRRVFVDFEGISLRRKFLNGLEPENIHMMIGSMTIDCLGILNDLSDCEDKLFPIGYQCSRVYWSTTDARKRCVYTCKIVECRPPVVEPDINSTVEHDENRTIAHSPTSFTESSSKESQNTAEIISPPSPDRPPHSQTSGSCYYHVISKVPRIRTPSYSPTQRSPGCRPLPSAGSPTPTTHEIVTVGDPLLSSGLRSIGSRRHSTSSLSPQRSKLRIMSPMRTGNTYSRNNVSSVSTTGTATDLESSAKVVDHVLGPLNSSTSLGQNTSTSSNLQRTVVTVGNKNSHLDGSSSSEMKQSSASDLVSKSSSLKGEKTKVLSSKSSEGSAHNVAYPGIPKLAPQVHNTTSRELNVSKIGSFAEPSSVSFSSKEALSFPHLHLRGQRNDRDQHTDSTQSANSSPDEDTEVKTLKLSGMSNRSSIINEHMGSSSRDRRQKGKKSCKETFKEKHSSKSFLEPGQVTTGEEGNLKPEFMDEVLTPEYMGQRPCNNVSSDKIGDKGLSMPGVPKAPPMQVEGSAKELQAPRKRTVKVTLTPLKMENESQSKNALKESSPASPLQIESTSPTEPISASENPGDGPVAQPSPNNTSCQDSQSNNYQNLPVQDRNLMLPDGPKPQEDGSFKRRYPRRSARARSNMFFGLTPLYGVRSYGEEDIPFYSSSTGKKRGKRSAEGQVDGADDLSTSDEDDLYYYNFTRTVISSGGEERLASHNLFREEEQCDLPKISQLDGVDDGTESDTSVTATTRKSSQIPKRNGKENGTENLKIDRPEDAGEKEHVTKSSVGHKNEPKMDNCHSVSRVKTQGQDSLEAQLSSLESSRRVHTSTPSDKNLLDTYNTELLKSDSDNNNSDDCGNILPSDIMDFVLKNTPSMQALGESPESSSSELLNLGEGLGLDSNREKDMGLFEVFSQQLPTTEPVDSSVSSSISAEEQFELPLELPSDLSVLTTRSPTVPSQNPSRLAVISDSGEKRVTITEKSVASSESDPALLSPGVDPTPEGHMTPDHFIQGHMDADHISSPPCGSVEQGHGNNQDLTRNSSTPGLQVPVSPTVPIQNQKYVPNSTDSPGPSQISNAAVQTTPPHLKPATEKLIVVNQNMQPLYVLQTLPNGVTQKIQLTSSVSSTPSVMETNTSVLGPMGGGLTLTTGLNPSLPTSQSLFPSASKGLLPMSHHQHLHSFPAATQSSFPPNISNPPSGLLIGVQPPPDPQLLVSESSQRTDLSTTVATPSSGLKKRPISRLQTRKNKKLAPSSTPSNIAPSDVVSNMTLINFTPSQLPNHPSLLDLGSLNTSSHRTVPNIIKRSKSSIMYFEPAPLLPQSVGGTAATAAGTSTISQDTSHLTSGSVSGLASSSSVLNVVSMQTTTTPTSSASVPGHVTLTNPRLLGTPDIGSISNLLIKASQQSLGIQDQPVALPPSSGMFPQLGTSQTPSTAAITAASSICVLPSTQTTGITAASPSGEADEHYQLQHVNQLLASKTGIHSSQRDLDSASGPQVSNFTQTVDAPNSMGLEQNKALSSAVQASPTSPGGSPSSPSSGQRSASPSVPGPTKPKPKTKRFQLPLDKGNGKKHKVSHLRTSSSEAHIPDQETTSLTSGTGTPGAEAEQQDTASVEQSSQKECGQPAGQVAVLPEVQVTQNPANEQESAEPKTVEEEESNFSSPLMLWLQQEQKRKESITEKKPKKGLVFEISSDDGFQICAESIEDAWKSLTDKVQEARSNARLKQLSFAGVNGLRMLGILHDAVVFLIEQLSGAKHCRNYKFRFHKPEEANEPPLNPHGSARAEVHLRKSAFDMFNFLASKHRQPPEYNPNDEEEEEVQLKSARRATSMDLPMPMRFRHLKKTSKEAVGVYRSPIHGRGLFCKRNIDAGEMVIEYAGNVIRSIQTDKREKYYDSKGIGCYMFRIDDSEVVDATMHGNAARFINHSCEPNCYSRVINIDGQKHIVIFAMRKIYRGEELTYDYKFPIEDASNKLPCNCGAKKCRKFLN
Compound,Potency,"activity change, negative = inhibition"
CN1CCCC(=C(c2cccs2)c2cccs2)C1,,0.874% (inactive)
CC(C)COC(=O)n1c(=O)oc2ccc(S(=O)(=O)N3CCCCC3)cc21,,56.4% (inactive)
CCOC(=O)C(NS(=O)(=O)c1ccc(C)cc1)(C(F)(F)F)P(=O)(OCC(C)C)OCC(C)C (stereo not given),,35.1% (inactive)
COC([CH2][Hg])CNC(=O)c1ccccc1OCC(=O)O (stereo not given),,0.129% (inactive)
O=C(OCC1O[C@@H](OC(=O)c2cc(O)c(O)c(O)c2)[C@@H](OC(=O)c2cc(O)c(O)c(O)c2)[C@@H](OC(=O)c2cc(O)c(O)c(O)c2)[C@@H]1OC(=O)c1cc(O)c(O)c(O)c1)c1cc(O)c(O)c(O)c1 (stereo not given in full),31.6 µM (active),
